In the supplement of paper PMC10849652:
Targets with a hit are over-represented here; the source holds about 7,900 in all. About 0.6% of all pairs of compound and target were hits.

Legend:
Assay in all cases: log2 fold change, soluble protein after heating vs DMSO (PISA); higher = thermal stabilisation; K562 cells, 10 uM, 30 min; active = over 0.2 and 3.5 SD of the protein, either way, in both replicates (recomputed)
[1] = compound: NCC(=O)Nc1ccc(-n2nc(C(F)(F)F)cc2-c2ccc3c(ccc4ccccc43)c2)cc1
Method in brief: (§1)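 For each measurement, 10 μM compound was applied for 30 min to K562 cells at 2×10^6 cells/mL. Aliquots were heated for 3 min across 48°C-58°C, pooled, and extracted in PBS with 0.5% NP-40 at 4°C; the supernatant after 21,000xg for 90 min was soluble protein. This was quantified by TMTpro 16plex LC-MS/MS with channel sums equalised, and thermal stability was reported relative to control samples from duplicates, on a log2 fold-change scale.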

citarinostat = compound: O=C(CCCCCCNC(=O)c1cnc(N(c2ccccc2)c2ccccc2Cl)nc1)NO [citarinostat]
Method in brief: as §1

[2] = compound: c1cc(OCCN2CCCCC2)cc(-c2n[nH]c3ccc(-c4nnc[nH]4)cc23)c1
Method in brief: as §1

entospletinib = compound: c1cn2cc(-c3ccc4cn[nH]c4c3)nc(Nc3ccc(N4CCOCC4)cc3)c2n1 [entospletinib]
Method in brief: as §1

[3] = compound: NC1(c2ccc(-c3nc4ccn5c(=O)[nH]nc5c4cc3-c3ccccc3)cc2)CCC1
Method in brief: as §1

silmitasertib = compound: O=C(O)c1ccc2c(c1)nc(Nc1cccc(Cl)c1)c1ccncc12 [silmitasertib]
Method in brief: as §1

[4] = compound: NC(=O)Nc1cc(-c2cccc(F)c2)sc1C(=O)N[C@H]1CCCNC1
Method in brief: as §1

[5] = compound: NC(=O)c1cnc(N[C@@H]2CCCC[C@@H]2N)nc1Nc1cccc(-n2nccn2)c1
Method in brief: as §1

entinostat = compound: Nc1ccccc1NC(=O)c1ccc(CNC(=O)OCc2cccnc2)cc1 [entinostat]
Method in brief: as §1

vorinostat = compound: O=C(CCCCCCC(=O)Nc1ccccc1)NO [vorinostat]
Method in brief: as §1

[6] = compound: O=C1NC(=O)C(c2cnc3ccccn23)=C1c1cn2c3c(cc(F)cc13)CN(C(=O)N1CCCCC1)CC2
Method in brief: as §1

Measured: log2 fold change

PDE4DIP (UniProt E9PS60)
inactive: [1] -0.172 | citarinostat 0.06 | [2] -0.051 | entospletinib -0.01

PCBP2 (UniProt F8VZX2)
inactive: [3] 0.158 | silmitasertib 0.193

POGZ (UniProt Q7Z3K3)
inactive: [4] 0.009 | [5] 0.167 | [1] -0.028 | entinostat -0.031 | vorinostat -0.186 | citarinostat -0.206 | [6] -0.114 | entospletinib 0.101
active: [2] -0.483

PIAS4 (UniProt Q8N2W9)
UniProt Q8N2W9, sequence (Q8N2W9 whole entry, looked up): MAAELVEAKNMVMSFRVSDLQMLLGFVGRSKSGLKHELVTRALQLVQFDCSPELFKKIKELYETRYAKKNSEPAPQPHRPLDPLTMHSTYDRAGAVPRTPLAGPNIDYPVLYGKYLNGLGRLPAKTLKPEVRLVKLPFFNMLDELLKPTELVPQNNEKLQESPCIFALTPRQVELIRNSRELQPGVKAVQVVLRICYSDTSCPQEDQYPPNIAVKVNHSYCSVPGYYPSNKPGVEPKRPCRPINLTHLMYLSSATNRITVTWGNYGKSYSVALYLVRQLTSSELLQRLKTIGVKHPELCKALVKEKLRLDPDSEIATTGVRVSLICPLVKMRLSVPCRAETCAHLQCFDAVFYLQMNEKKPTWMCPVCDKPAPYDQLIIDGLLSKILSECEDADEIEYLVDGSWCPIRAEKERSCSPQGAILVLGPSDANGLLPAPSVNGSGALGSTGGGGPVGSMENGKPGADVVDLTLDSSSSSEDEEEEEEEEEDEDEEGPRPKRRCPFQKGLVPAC
inactive: [3] 0.094 | vorinostat -0.014 | silmitasertib -0.271 | [6] -0.404

PHLDB1 isoform 2 (UniProt Q86UU1)
UniProt Q86UU1, sequence (Q86UU1 whole entry, looked up): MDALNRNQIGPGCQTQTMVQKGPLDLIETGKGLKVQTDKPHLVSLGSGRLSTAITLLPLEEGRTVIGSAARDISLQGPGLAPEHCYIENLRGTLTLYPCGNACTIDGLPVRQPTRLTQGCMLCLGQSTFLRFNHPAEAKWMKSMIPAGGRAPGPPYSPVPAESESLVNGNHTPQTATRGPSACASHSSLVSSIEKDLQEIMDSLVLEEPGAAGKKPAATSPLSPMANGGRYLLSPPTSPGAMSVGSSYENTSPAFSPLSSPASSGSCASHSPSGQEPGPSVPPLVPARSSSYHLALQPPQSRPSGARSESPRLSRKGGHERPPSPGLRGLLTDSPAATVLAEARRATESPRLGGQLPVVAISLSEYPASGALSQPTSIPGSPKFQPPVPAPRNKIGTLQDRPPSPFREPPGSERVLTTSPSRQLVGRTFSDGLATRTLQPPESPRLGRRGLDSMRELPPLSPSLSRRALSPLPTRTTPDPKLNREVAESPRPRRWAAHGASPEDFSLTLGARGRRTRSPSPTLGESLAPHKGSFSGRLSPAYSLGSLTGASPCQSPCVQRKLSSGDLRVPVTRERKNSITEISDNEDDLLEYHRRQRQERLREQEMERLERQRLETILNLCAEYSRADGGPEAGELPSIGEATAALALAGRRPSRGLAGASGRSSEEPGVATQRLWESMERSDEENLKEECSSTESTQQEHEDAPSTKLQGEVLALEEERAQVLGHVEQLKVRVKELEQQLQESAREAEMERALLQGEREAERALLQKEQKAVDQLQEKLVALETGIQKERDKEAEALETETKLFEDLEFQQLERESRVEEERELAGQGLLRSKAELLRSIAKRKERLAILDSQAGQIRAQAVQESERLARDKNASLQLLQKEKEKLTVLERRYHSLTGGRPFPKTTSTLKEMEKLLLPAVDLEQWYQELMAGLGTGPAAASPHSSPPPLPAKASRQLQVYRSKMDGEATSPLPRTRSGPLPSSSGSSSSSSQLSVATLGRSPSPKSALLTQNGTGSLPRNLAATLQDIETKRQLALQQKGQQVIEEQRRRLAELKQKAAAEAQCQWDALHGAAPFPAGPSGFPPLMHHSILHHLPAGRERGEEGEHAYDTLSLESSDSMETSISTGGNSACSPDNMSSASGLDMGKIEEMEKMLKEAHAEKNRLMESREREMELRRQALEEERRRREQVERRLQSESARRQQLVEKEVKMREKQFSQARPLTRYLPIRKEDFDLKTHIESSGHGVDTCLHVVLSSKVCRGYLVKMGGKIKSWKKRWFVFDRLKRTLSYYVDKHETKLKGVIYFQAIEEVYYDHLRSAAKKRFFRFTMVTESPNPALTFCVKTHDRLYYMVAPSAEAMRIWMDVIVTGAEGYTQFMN
inactive: [5] 0.112 | [3] -0.057 | [1] -0.186 | vorinostat 0.229 | citarinostat -0.014 | silmitasertib 0.045 | [6] -0.178 | [2] -0.117 | entospletinib -0.005

PAN2 (UniProt Q504Q3)
inactive: [1] -0.198 | citarinostat -0.127 | [2] 0.002 | entospletinib -0.151

PDSS2 (UniProt Q86YH6)
UniProt Q86YH6, sequence (Q86YH6 whole entry, looked up): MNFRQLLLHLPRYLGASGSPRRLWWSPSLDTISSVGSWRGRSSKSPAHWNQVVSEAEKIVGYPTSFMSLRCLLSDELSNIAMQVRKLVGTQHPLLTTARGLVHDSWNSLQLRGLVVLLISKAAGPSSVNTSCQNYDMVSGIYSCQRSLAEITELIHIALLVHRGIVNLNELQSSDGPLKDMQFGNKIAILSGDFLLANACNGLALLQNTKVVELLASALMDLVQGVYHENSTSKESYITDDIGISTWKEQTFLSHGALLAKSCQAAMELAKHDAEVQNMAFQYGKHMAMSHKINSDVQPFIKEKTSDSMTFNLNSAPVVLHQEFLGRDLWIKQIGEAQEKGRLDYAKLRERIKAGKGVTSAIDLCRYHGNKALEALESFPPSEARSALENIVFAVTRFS
inactive: [4] -0.108 | [5] -0.015 | [1] 0.011 | entinostat -0.009 | vorinostat 0.041 | citarinostat 0.018 | [6] 0.026 | [2] -0.029 | entospletinib -0.152

PIK3CD (UniProt O00329)
UniProt O00329, sequence (O00329 whole entry, looked up): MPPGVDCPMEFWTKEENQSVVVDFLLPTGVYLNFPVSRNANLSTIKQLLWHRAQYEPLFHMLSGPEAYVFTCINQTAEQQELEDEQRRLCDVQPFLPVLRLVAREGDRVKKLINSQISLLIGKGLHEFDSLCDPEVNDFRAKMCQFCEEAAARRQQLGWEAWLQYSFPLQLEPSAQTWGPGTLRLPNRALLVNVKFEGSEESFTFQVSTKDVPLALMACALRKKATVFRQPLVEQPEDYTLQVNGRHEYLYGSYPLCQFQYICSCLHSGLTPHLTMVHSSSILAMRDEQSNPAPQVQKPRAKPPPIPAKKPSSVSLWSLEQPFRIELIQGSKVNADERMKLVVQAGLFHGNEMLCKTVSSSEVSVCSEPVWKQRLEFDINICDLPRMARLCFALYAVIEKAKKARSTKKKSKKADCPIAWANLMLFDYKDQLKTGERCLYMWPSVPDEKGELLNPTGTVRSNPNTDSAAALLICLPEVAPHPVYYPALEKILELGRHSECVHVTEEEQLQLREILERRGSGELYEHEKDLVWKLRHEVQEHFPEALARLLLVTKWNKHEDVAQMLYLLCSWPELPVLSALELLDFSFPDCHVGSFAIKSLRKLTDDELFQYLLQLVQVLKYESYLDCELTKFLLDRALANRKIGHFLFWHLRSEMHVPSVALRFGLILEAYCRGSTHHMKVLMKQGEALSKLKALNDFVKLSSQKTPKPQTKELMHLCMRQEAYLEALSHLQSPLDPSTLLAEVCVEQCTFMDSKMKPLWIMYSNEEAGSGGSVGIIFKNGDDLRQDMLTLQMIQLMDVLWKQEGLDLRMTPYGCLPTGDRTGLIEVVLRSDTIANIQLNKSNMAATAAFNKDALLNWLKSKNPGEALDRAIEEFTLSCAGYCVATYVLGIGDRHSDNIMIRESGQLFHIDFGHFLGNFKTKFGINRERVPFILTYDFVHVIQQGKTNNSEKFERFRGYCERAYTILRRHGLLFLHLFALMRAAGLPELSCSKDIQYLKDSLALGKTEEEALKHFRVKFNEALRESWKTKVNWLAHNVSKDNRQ
inactive: [4] 0.086 | [5] 0.014 | [1] -0.047 | entinostat -0.008 | citarinostat -0.285 | [6] -0.092 | [2] 0.143 | entospletinib -0.206

PSMC3 (UniProt E9PLG2)
inactive: [4] -0.62 | [3] -0.077 | [1] 0.117 | entinostat -0.438 | silmitasertib 0.097 | [6] -0.327

PPP2R5B (UniProt Q15173)
UniProt Q15173, sequence (Q15173 whole entry, looked up): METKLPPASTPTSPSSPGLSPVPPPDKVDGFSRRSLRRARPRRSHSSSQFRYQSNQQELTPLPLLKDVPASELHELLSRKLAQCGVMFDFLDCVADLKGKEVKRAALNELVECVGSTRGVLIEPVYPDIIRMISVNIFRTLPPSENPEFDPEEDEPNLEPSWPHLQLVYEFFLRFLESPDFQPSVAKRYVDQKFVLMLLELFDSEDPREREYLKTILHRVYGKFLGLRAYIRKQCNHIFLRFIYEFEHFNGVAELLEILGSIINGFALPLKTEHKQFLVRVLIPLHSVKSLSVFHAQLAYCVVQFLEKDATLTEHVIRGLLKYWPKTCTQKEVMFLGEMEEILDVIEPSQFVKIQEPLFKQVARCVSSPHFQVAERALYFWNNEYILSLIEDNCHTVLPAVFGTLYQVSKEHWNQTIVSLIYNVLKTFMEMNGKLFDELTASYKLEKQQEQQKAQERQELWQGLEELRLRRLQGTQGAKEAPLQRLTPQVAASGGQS
inactive: [5] 0.017 | [3] -0.167 | [1] -0.006 | vorinostat 0.112 | citarinostat 0.122 | silmitasertib 0 | [2] 0.127 | entospletinib -0.321

PUF60 isoform 2 (UniProt Q9UHX1)
UniProt Q9UHX1, sequence (Q9UHX1 whole entry, looked up): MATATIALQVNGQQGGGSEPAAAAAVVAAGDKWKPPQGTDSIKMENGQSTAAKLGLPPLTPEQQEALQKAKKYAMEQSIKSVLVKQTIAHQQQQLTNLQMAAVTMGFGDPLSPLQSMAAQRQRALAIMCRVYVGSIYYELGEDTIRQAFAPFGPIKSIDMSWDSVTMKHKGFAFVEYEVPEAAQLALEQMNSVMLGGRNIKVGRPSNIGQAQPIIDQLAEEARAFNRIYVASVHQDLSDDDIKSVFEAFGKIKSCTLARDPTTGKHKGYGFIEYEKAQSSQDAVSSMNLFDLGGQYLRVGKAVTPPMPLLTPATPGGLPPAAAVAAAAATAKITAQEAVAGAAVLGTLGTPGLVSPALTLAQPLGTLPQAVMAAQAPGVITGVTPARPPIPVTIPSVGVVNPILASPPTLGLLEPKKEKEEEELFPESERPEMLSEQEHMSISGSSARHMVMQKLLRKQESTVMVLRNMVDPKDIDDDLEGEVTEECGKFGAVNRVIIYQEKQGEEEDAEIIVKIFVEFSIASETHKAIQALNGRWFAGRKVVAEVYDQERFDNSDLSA
inactive: [5] 0.024 | [3] -0.137 | [1] 0.21 | silmitasertib 0.069

PIM1 isoform 2 (UniProt P11309)
UniProt P11309, sequence (P11309 whole entry, looked up): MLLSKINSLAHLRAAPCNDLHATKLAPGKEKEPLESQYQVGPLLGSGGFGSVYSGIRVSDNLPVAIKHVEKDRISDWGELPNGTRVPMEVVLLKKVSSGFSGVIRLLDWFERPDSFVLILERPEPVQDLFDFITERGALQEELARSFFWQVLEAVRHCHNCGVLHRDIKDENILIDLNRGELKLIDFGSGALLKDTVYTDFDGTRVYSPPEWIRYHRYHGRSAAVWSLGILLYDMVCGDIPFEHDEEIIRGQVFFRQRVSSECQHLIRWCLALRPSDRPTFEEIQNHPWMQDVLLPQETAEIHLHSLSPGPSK
inactive: [3] 0.388 | vorinostat -0.123 | silmitasertib 0.575

PRKX (UniProt P51817)
inactive: [3] -0.243 | silmitasertib 0.153

PHRF1 (UniProt Q9P1Y6)
inactive: [3] 0.148 | silmitasertib 0.176

PRR14L (UniProt Q5THK1)
inactive: [5] -0.205 | [1] -0.176 | vorinostat -0.009
